aSyn rescue = qHTS of alpha-syn Inhibitors | Potency, µM (highest dose often 46.1 µM), actives largely listed as activators | Yeast expressing alpha-synuclein, growth rescue, BacTiter-Glo, 24 h | 0.14% of 370,000 active | AID 652106, 2013; note: nearly all actives have a fitted effect of over 65% in size
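Galactose-induced alpha-syn yeast (OD600=0.02, raffinose-pregrown) + pinned cpd, 24 hr, 30 deg C; growth by BacTiter-Glo luminescence. Growth restoration scores as activation.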
CCT modulator = High-Throughput Screening for Modulators of Cytosolic Chaperonin Activity; 0.3% of 360,000 active; AID 651819, 2012; purified chaperonin ATPase assay, HTRF ADP detection, 30 min; activity change, % (concentration not given with the values), hits read low; in the data active = activity change below about -30%
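Nucleotide hydrolysis assay: TRiC at 20–40 nM final (set by batch activity) with 10 uM ATP, 30 min at 37 °C, in presence of 76 uM compound. Detection by competitive ADP HTRF, 30 min ambient.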
FUS suppressor = qHTS for Suppressors of FUS Proteinopathy: Primary screen using FUS-linked yeast assay; S. cerevisiae FUS-expressing, growth rescue, OD600, 24 h; Potency, µM (titrated, usually from 76.6 µM), hits mostly activators; 0.24% of 390,000 active; note: nearly all actives have a fitted effect of over 55% in size
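Cultures pregrown in 2.5% raffinose medium are shifted to minimal medium containing 2% galactose to express toxic FUS. Compounds are tested at several concentrations. After 24hr at 30C, growth is quantified at 600 nm absorbance.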
Mm-Cpn inhibitor = Inhibitors of TCP-1 ring complex (TRiC) of Methanococcus maripaludis (MmCpn): qHTS; Potency, µM (highest dose often 76.9 µM), usual class: inhibitors; Chaperonin Mm-Cpn (Methanococcus maripaludis); 0.031% of 330,000 active; purified Mm-Cpn ATPase, ADP Transcreener TR-FRET; note: nearly all actives have a fitted effect of over 80% in size
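Eu-cryptate anti-ADP/ADP-d2 competition gives a ratio inversely related to ADP. Enzyme at 25 nM was pre-exposed to compound for 10 min, then given 10 uM ATP for 30 min, 37°C throughout.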
Abeta rescue = qHTS for compounds that reverse cellular toxicity of Amyloid beta (A-beta) peptide in yeast: Primary Screen; yeast expressing A-beta42, growth rescue, OD600, 48 h; response scale: 0% DMSO, 100% iron-clioquinol control; Potency, µM (top dose mostly 46.1 µM), most hits filed as activators; 0.063% of 410,000 active; AID 1347071, 2019; note: nearly all actives have a fitted effect of over 55% in size
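Yeast growth medium received pinned compounds, then yeast cells expressing toxic A-beta were added; plates incubated at 30 C for 48 hr. Growth read as absorbance at 600 nm, normalized to DMSO and equimolar FeCl3 plus clioquinol controls.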
TDP-43 yeast inh = qHTS of TDP-43 Inhibitors. TDP-43 expressing yeast growth rescue, BacTiter-Glo, 24 h. 1.8% of 410,000 active. AID 652104, 2013. Potency, µM (doses to about 46.1 µM), actives largely listed as activators; note: nearly all actives have a fitted effect of over 50% in size
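Cell-based yeast growth screen: TDP-43 expression induced in galactose, inoculum OD600=0.02 after raffinose pregrowth to mid-log. Read-out BacTiter-Glo luminescence at 24 hr, 30 deg C; inhibition of toxicity seen as signal increase.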
Numbers stand for hits. In the library only some 2.3% were active in any assay of this set; here they are far more common. Unless noted, calls come from the whole dose curve; as a rule, active = well fitted curve in the direction sought with a large enough effect; inconclusive = small, poorly fitted or top-dose-only effect, or another doubt; inactive = no such curve, though single readings can be large; an effect the other way counts as inactive or inconclusive.

Screening Cc1cc(C)c(C#N)c(Nc2cccc(C)c2C)n1 returned aSyn rescue inactive, CCT modulator -44, FUS suppressor inactive, Mm-Cpn inhibitor inactive, Abeta rescue inactive and TDP-43 yeast inh inactive.
COc1ccc(NC(=O)c2cc3c(CO)cnc(C)c3oc2=Nc2cccc(C)c2)c(OC)c1 was read as aSyn rescue inactive, CCT modulator -37, FUS suppressor inactive, Mm-Cpn inhibitor inactive, Abeta rescue inactive and TDP-43 yeast inh inactive.
`CC(=O)c1cccc(NC(=O)c2ccccc2N(C)S(=O)(=O)c2ccc(C)cc2)c1` gave aSyn rescue inactive, CCT modulator inactive, FUS suppressor inactive, Mm-Cpn inhibitor inactive, Abeta rescue inactive and TDP-43 yeast inh inactive.
`COC(=O)c1ccccc1NC(=O)C1CCCN(C(=O)c2cnn(-c3ccc(F)cc3)c2-n2cccc2)C1` (stereo not given) gave aSyn rescue inactive, FUS suppressor inactive, Abeta rescue inactive and TDP-43 yeast inh 35µM.
CN(C)c1ccc(/C=C/c2ccc3cc(N)ccc3n2)cc1 was read as aSyn rescue inactive.
CCCCOc1ccc(CC(=O)N(C)O)cc1 was read as aSyn rescue inactive.
`COc1ccccc1C(=O)NNC(=S)NC(=O)c1cc(OC)c(OC)c(OC)c1` gave aSyn rescue inconclusive, CCT modulator inactive, FUS suppressor inactive, Mm-Cpn inhibitor inactive, Abeta rescue 6.31µM and TDP-43 yeast inh 10µM.
CCNC(=O)CN(c1ccccc1)S(=O)(=O)c1ccc(Cl)cc1 was read as aSyn rescue inactive, CCT modulator inactive, FUS suppressor inactive, Mm-Cpn inhibitor inactive, Abeta rescue inactive and TDP-43 yeast inh inactive.
`Cc1ccccc1OCC(=O)Nc1ccc2[nH]ncc2c1` gave aSyn rescue inactive, CCT modulator inactive, FUS suppressor inactive, Mm-Cpn inhibitor inactive, Abeta rescue inactive and TDP-43 yeast inh 13µM.
CCOC(=O)c1cnc2ccc(C)cc2c1Nc1ccc(OCc2ccccc2Cl)cc1 was read as FUS suppressor inactive, Abeta rescue inactive and TDP-43 yeast inh 22.4µM.
For N#Cc1c(-c2ccc(Br)cc2)nc2n(c1=O)CCCS2 the results were aSyn rescue inactive, CCT modulator inactive, FUS suppressor inactive, Mm-Cpn inhibitor inactive, Abeta rescue inactive and TDP-43 yeast inh inconclusive.
`CN(C)c1ccc(C(C[N+](=O)[O-])c2c(N)n(C)c(=O)n(C)c2=O)c(F)c1C#N` (stereo not given) gave aSyn rescue inactive, CCT modulator inactive, FUS suppressor inactive, Mm-Cpn inhibitor inactive, Abeta rescue inactive and TDP-43 yeast inh inactive.
CSc1nnc(NC(=O)c2ccc(S(=O)(=O)N3CCOCC3)cc2)s1 was read as aSyn rescue inactive, CCT modulator inactive, Mm-Cpn inhibitor inactive, Abeta rescue inactive and TDP-43 yeast inh inactive.
Screening COC(=O)Cn1cnc2c(C#N)c3n(c2c1=O)CCCCC3 returned aSyn rescue inactive, CCT modulator inactive, FUS suppressor inactive, Mm-Cpn inhibitor inactive, Abeta rescue inactive and TDP-43 yeast inh inactive.
`COc1ccc(CNC(=O)c2sc(=O)n(Cc3ccccc3OC)c2C)cc1` gave aSyn rescue inactive, CCT modulator inactive, FUS suppressor inactive, Abeta rescue inactive and TDP-43 yeast inh 25.1µM.
Screening CCOC(=O)c1cnc2ccc(OCC)cc2c1Nc1ccc(OCc2ccccc2Cl)cc1 returned FUS suppressor inactive, Abeta rescue inactive and TDP-43 yeast inh inactive.
For NC(=O)C1CCN(c2nc(-c3ccc4c(c3)OCCCO4)cs2)CC1 the results were FUS suppressor 25.1µM.
For Cc1nc(C)c(-c2csc(NCc3ccco3)n2)s1 the results were aSyn rescue inactive, CCT modulator inactive, FUS suppressor inactive, Mm-Cpn inhibitor inactive, Abeta rescue inactive and TDP-43 yeast inh inactive.
For CCCC(=O)Nc1nc(-c2ccc3c(c2)OCCO3)cs1 the results were aSyn rescue inactive, CCT modulator inactive, FUS suppressor inactive, Mm-Cpn inhibitor inactive, Abeta rescue inactive and TDP-43 yeast inh 10µM.
`O=C1CCCN1CCCNS(=O)(=O)c1cccs1` gave aSyn rescue inactive, CCT modulator inactive, FUS suppressor inactive, Mm-Cpn inhibitor inactive, Abeta rescue inactive and TDP-43 yeast inh inactive.
C=C1C=C(C(F)F)n2ncc(C(=O)NCc3ccc(F)cc3)c2N1 was read as aSyn rescue inactive.
Cc1cc(C(=O)NNC(=S)NC(=O)/C=C/c2ccccc2Cl)n[nH]1 was read as aSyn rescue inactive, CCT modulator inactive, FUS suppressor 12.6µM, Mm-Cpn inhibitor inactive, Abeta rescue inactive and TDP-43 yeast inh inactive.
O=[N+]([O-])c1cccc(S(=O)(=O)NCC2CC3CCC2C3)c1 (stereo not given) was read as aSyn rescue inactive, CCT modulator inactive, FUS suppressor inactive, Mm-Cpn inhibitor inactive, Abeta rescue inactive and TDP-43 yeast inh 11µM.
For CCOc1ccc(-n2c(SCC(=O)c3ccc4ccccc4c3)nnc2-c2cccc(Cl)c2)cc1 the results were FUS suppressor inactive.
`COc1ccc2sc(-c3ccc(S(C)(=O)=O)cc3)c(C(=O)NCCc3c[nH]c4ccccc34)c2c1` gave aSyn rescue inactive, CCT modulator inactive, FUS suppressor inactive, Mm-Cpn inhibitor 28µM, Abeta rescue inactive and TDP-43 yeast inh inactive.
For Clc1ccccc1COc1ccccc1-c1nnco1 the results were aSyn rescue inactive, CCT modulator inactive, FUS suppressor inactive, Mm-Cpn inhibitor inactive, Abeta rescue inactive and TDP-43 yeast inh 3.16µM.
`Fc1ccc(-c2cc3nc4c(c(N5CCOCC5)n3n2)CCCC4)cc1` gave aSyn rescue inactive, CCT modulator inactive, FUS suppressor inactive, Mm-Cpn inhibitor inactive, Abeta rescue inactive and TDP-43 yeast inh 16µM.
Screening C=C1C=C(C)n2ncc(C(=O)N(CCc3ccccc3)Cc3ccccc3)c2N1 returned aSyn rescue inactive.
For O=C(NCc1ccc(F)c(F)c1)c1ccc(-c2ccc(F)c(F)c2)c2ccoc12 the results were aSyn rescue inactive, CCT modulator inactive, FUS suppressor inactive, Abeta rescue inactive and TDP-43 yeast inh inactive.
Screening Cc1ccc(-n2c(N)c(C(=O)N3CCCCC3)sc2=S)cc1 returned aSyn rescue inactive, CCT modulator inactive, FUS suppressor inactive, Mm-Cpn inhibitor inactive, Abeta rescue inactive and TDP-43 yeast inh 11.2µM.
COc1ccccc1NC(=O)CSc1nccc(-c2ccco2)n1 was read as aSyn rescue inactive, CCT modulator inactive, FUS suppressor inactive, Mm-Cpn inhibitor inactive, Abeta rescue inactive and TDP-43 yeast inh 15.8µM.
